Structures are written as SMILES. For part of these data: Entries with a potency or affinity are not part of this list.

The values that follow come from ChEMBL document CHEMBL4296182, “CO-ADD screening of NIH NCI Diversity Set V”.

One experiment deals with Staphylococcus aureus. Description: Antibacterial activity against Staphylococcus aureus MRSA ATCC 43300 (CO-ADD:GP_020); MIC in CAMBH media using NBS plates, by Resazurin F(560/590). The settings on record: Concentration 20 uM, ASSAY_TEST Inhibition of Bacterial Growth, detection method Resazurin, Fluorescence (ex560/em590), MEDIA CAMHB, plate type 384well, CORNING #3640, time 18 hr. The experiment is classed as functional. For orientation: Resazurin is reduced to fluorescent resorufin, in cell work by metabolically active cells.

A further experiment relates to Acinetobacter baumannii. Description: Antibacterial activity against Acinetobacter baumannii ATCC 19606 (CO-ADD:GN_034); MIC in CAMBH media using NBS plates, by Resazurin F(560/590). To be noted: Concentration 20 uM, ASSAY_TEST Inhibition of Bacterial Growth, detection method Resazurin, Fluorescence (ex560/em590), MEDIA CAMHB, plate type 384well, CORNING #3640, time 18 hr. It counts as functional.

A further experiment deals with Escherichia coli. In words: Antibacterial activity against Escherichia coli ATCC 25922 (CO-ADD:GN_001); MIC in CAMBH media using NBS plates, by Resazurin F(560/590). The settings on record: Concentration 20 uM, ASSAY_TEST Inhibition of Bacterial Growth, detection method Resazurin, Fluorescence (ex560/em590), MEDIA CAMHB, plate type 384well, CORNING #3640, time 18 hr. The experiment is classed as functional.

The subject of a further experiment is Klebsiella pneumoniae. The settings on record: Concentration 20 uM; ASSAY_TEST Inhibition of Bacterial Growth; detection method Absorption (OD600); MEDIA CAMHB; plate type 384well; NBS; CORNING #3640; time 18 hr.
The test system of another experiment is Candida albicans. To be noted: 20 µM.
A further experiment relates to Cryptococcus neoformans. The settings on record: Concentration 20 uM; ASSAY_TEST Inhibition of Fungal Growth; detection method Resazurin; Absorption (OD600-OD570); plate type 384well; NBS; CORNING #3640.

The Inhibition is the relative decrease from the control value, in per cent. Take `CC(=O)Nc1ccc(Cc2nc3c(=O)n(C)c(=O)n(C)c3[nH]2)cc1`: the Inhibition was 10.98% in the experiment on Staphylococcus aureus; -13.87% with Acinetobacter baumannii; 3.26% with Escherichia coli; 6.41% in the experiment with Klebsiella pneumoniae; 3.5% in the experiment on Candida albicans; -7.42% in the experiment with Cryptococcus neoformans.
Consider `c1ccc(-c2ccc(-c3nccc4ccccc34)[nH]2)cc1`, for which the Inhibition with Staphylococcus aureus is -4.96%; in the experiment on Acinetobacter baumannii, -13.85%; with Escherichia coli it was 6.1%; in the experiment with Klebsiella pneumoniae, 4.74%; with Candida albicans, 14%; in the experiment with Cryptococcus neoformans it was -7.81%.
Consider `CCOC(=O)C(=O)Cc1nc2ccccc2s1`, for which the Inhibition is 2.9% in the experiment with Staphylococcus aureus; -6.12% in the experiment with Acinetobacter baumannii; 10.05% in the experiment on Escherichia coli; 6.52% with Klebsiella pneumoniae; 16% with Candida albicans; -6.27% in the experiment with Cryptococcus neoformans.
With `O=C(O)/C(=C/c1ccccc1)c1ccccc1`, the Inhibition in the experiment on Staphylococcus aureus is 7.86%; in the experiment with Acinetobacter baumannii, -10.93%; with Escherichia coli, 11.66%; in the experiment on Klebsiella pneumoniae it was 8.35%; with Candida albicans, 8.14%; with Cryptococcus neoformans, -16.02%.
On to `c1ccc(-c2ccc3c(c2)NCCN3)cc1`, for which the Inhibition in the experiment with Staphylococcus aureus is 0.03%; with Acinetobacter baumannii it was -10.39%; with Escherichia coli it was 5.22%; with Klebsiella pneumoniae, 8.37%; with Candida albicans, -1.02%; in the experiment with Cryptococcus neoformans, 1.51%.
Turning to `CCC(C)NC(=O)c1cccc(C)c1` (centres undefined), the Inhibition was 27.07% in the experiment with Staphylococcus aureus; -10.03% in the experiment on Acinetobacter baumannii; 12.99% with Escherichia coli; 13.06% in the experiment with Klebsiella pneumoniae; 3.19% in the experiment on Candida albicans; -7.62% with Cryptococcus neoformans.
Take `O=C1C2CC3N1CCC31c3ccccc3-n3c1c2ccc3=O` (centres undefined): the Inhibition is 27.56% with Staphylococcus aureus; -3.15% in the experiment on Acinetobacter baumannii; 6.22% in the experiment with Escherichia coli; 13.77% with Klebsiella pneumoniae; 5.53% in the experiment with Candida albicans; -4.11% in the experiment on Cryptococcus neoformans.
For `O=C(O)C1CCC(=O)N1C(=O)OCc1ccccc1` (centres undefined), the Inhibition is 2.22% with Staphylococcus aureus; -12.76% in the experiment on Acinetobacter baumannii; 8.61% in the experiment with Escherichia coli; 12.18% in the experiment with Klebsiella pneumoniae; -1.6% with Candida albicans; -3.17% in the experiment with Cryptococcus neoformans.
With `O=c1[nH]c(=S)c2ncn(-c3ccccc3)c2[nH]1`, the Inhibition with Staphylococcus aureus is -3.01%; in the experiment on Acinetobacter baumannii it was -10.26%; with Escherichia coli it was 3.12%; in the experiment with Klebsiella pneumoniae, 1.95%; in the experiment on Candida albicans it was 9.78%; with Cryptococcus neoformans, -2.67%.
Turning to `CCN(CC)Cc1cc2[nH]c3c4ccc(Cl)cc4ncc3c2cc1OC`, the Inhibition in the experiment on Staphylococcus aureus is 9.09%; in the experiment on Acinetobacter baumannii it was 18.93%; in the experiment on Escherichia coli, -2.05%; in the experiment on Klebsiella pneumoniae, 30.45%; in the experiment with Candida albicans, -0.29%; in the experiment with Cryptococcus neoformans, -5.75%.
Regarding `CC(C)N(Cc1ccccc1)S(=O)(=O)c1nc(C(C)(C)C)n[nH]1`, the Inhibition is 14.24% in the experiment on Staphylococcus aureus; 7.66% in the experiment on Acinetobacter baumannii; 0.73% in the experiment with Escherichia coli; 17.58% in the experiment with Klebsiella pneumoniae; 0.76% in the experiment with Candida albicans; -4.79% in the experiment with Cryptococcus neoformans.
For `COC(=NC(C)C)NC(C)C`, the Inhibition in the experiment on Staphylococcus aureus is 0.33%; in the experiment with Acinetobacter baumannii it was -8.49%; in the experiment on Escherichia coli it was 15.21%; in the experiment on Klebsiella pneumoniae, 8%; in the experiment with Candida albicans, 1.22%; with Cryptococcus neoformans, -13.2%.
Consider `CCCNC(=O)c1ccccc1C(=O)NC1(C(=O)NCCC)CCCC1`, for which the Inhibition with Staphylococcus aureus was 14.23%; in the experiment with Acinetobacter baumannii, 6.45%; with Escherichia coli, 3.42%; with Klebsiella pneumoniae, 12.55%; in the experiment with Candida albicans it was -0.46%; with Cryptococcus neoformans, -3.84%.
As to `CC(C)c1cc(C(C)C)n2nc(N)nc2n1`, the Inhibition was 6.67% with Staphylococcus aureus; 8.95% in the experiment with Acinetobacter baumannii; 5.1% with Escherichia coli; 0.39% in the experiment on Klebsiella pneumoniae; -0.42% in the experiment on Candida albicans; -7.51% in the experiment with Cryptococcus neoformans.
Regarding `O=C(O)c1cccc2c1C(=O)c1cccc3snc-2c13`, the Inhibition was 11.24% in the experiment with Staphylococcus aureus; 8.28% in the experiment with Acinetobacter baumannii; -4.32% in the experiment with Escherichia coli; 2.89% with Klebsiella pneumoniae; 21.9% in the experiment with Candida albicans; -0.5% with Cryptococcus neoformans.
As to `Cc1cccc(N2CCN(CC(O)COc3ccccc3Cl)CC2)c1` (centres undefined), the Inhibition is 6.25% with Staphylococcus aureus; 7.51% in the experiment on Acinetobacter baumannii; 7.94% in the experiment with Escherichia coli; 12.03% in the experiment with Klebsiella pneumoniae; -0.3% with Candida albicans; -18.69% in the experiment on Cryptococcus neoformans.
On to `CCOC(=O)CSc1nc2nc(Cl)c(Cl)[nH]c-2n1`, for which the Inhibition is 22.58% with Staphylococcus aureus; 6.84% in the experiment with Acinetobacter baumannii; -0.86% in the experiment with Escherichia coli; 8.77% in the experiment on Klebsiella pneumoniae; 0.89% in the experiment on Candida albicans; 3.6% in the experiment on Cryptococcus neoformans.
Consider `CC(=O)Oc1ccc(C(c2ccc(OC(C)=O)cc2)c2ccccn2)cc1` [BISACODYL], for which the Inhibition in the experiment with Staphylococcus aureus is 25.36%; in the experiment with Acinetobacter baumannii, -9.02%; with Escherichia coli it was 15.4%; in the experiment with Klebsiella pneumoniae it was 14.3%; with Candida albicans, 0.53%; in the experiment with Cryptococcus neoformans it was -1.75%.
As for `NC(=O)c1cc(C(N)=O)nc(Cl)n1`, the Inhibition is 12.7% in the experiment with Staphylococcus aureus; 0.04% with Acinetobacter baumannii; 10.33% in the experiment with Escherichia coli; 2.11% with Klebsiella pneumoniae; -2.97% with Candida albicans; -9.62% with Cryptococcus neoformans.
Consider `Cc1ccc2nc(Cl)cc(=O)n2c1`, for which the Inhibition is 3.79% with Staphylococcus aureus; -0.85% in the experiment with Acinetobacter baumannii; -11.05% with Escherichia coli; 5.29% in the experiment on Klebsiella pneumoniae; 1.34% with Candida albicans; 9.92% in the experiment with Cryptococcus neoformans.
Consider `COC(=O)[C@H]1[C@H]2C[C@@H]3c4[nH]c5cc(OC)ccc5c4CCN3C[C@H]2C[C@@H](OC(=O)CC(C)=O)[C@@H]1OC`, for which the Inhibition with Staphylococcus aureus is 16.88%; in the experiment with Acinetobacter baumannii it was -0.32%; in the experiment with Escherichia coli it was 11.28%; with Klebsiella pneumoniae, 5.93%; with Candida albicans, -0.86%; in the experiment with Cryptococcus neoformans, -1.53%.
Turning to `CCCN(CCC)CC(=O)N1CC(=O)Nc2ccccc21`, the Inhibition with Staphylococcus aureus is -18.07%; in the experiment on Acinetobacter baumannii, -3.41%; with Escherichia coli, -10.49%; in the experiment on Klebsiella pneumoniae, 8.75%; in the experiment with Candida albicans it was 3.75%; in the experiment on Cryptococcus neoformans, -3.68%.
Turning to `Brc1csc2ncccc12`, the Inhibition with Staphylococcus aureus is 8.68%; with Acinetobacter baumannii, 14.4%; in the experiment on Escherichia coli, -1.37%; in the experiment on Klebsiella pneumoniae it was 10.17%; in the experiment on Candida albicans, 7.21%; with Cryptococcus neoformans, -5.07%.
In the case of `COc1ccc(C2=NC(=O)NC2c2ccc(OC)cc2)cc1` (centres undefined), the Inhibition with Staphylococcus aureus was 6.62%; in the experiment with Acinetobacter baumannii it was 10.45%; in the experiment with Escherichia coli, -0.66%; in the experiment on Klebsiella pneumoniae, 17.66%; with Candida albicans, 6.15%; in the experiment on Cryptococcus neoformans, -4.19%.
